In the library only some 12% were active in any assay of this set; here they are far more common.
G9a inh: qHTS Assay for Inhibitors of Histone Lysine Methyltransferase G9a. Histone-lysine N-methyltransferase EHMT2 (Homo sapiens), Q96KQ7. G9a H3K9 monomethylation, AlphaScreen, 2 h. Potency, µM (doses to about 102 µM), for the others: top-dose activity, negative = inhibition, hits mostly inhibitors. hit rate 8.8% among 350,000. AID 504332, 2011; also: % is scaled to controls: 0 for no effect and ±100 for the full control effect; nearly all actives have a fitted effect of over 75% in size
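Signal arises when biotinylated H3K9 peptide, once monomethylated, bridges streptavidin donor and antibody-captured acceptor beads. Enzyme at 20 nM was preincubated 15 min with test compounds; peptide 500 nM and SAM 20 uM then reacted for 2 h.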
HP1b chromo inh: HTS for Inhibitors of HP1-beta Chromodomain Interactions with Methylated Histone Tails. Chromobox protein homolog 1 (Homo sapiens), P83916. AlphaScreen HP1-beta / biotin-H3K9me3 peptide binding. Potency, µM (top dose mostly 114 µM), without a hit: at the top dose activity change, negative = inhibition, hits mostly inhibitors. hit rate 0.56% among 390,000. AID 540317, 2011; also: nearly all actives have a fitted effect of over 70% in size
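AlphaScreen: HP1-beta (50 nM) preformed 30 min with biotin-H3(1-18)K9me3 peptide (50 nM) in PBS pH 7.4, 0.01% Tween-20. Compound added for 30 min at RT, then streptavidin donor/nickel chelate acceptor beads (10 ug/mL) for 30 min.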
L3MBTL1 inh: qHTS Assay for the Inhibitors of L3MBTL1; Potency, µM (titrated, usually from 57.1 µM), for inactives: at the top dose activity, negative = inhibition, actives largely listed as inhibitors; Lethal(3)malignant brain tumor-like protein 1 (Homo sapiens), Q9Y468; AID 485360, 2010; hit rate 0.66% among 230,000; AlphaScreen L3MBTL1–H3K9me1 peptide binding; also: % is scaled to controls: 0 for no effect and ±100 for the full control effect; nearly all actives have a fitted effect of over 60% in size
Target sequence (Q9Y468 whole entry, looked up): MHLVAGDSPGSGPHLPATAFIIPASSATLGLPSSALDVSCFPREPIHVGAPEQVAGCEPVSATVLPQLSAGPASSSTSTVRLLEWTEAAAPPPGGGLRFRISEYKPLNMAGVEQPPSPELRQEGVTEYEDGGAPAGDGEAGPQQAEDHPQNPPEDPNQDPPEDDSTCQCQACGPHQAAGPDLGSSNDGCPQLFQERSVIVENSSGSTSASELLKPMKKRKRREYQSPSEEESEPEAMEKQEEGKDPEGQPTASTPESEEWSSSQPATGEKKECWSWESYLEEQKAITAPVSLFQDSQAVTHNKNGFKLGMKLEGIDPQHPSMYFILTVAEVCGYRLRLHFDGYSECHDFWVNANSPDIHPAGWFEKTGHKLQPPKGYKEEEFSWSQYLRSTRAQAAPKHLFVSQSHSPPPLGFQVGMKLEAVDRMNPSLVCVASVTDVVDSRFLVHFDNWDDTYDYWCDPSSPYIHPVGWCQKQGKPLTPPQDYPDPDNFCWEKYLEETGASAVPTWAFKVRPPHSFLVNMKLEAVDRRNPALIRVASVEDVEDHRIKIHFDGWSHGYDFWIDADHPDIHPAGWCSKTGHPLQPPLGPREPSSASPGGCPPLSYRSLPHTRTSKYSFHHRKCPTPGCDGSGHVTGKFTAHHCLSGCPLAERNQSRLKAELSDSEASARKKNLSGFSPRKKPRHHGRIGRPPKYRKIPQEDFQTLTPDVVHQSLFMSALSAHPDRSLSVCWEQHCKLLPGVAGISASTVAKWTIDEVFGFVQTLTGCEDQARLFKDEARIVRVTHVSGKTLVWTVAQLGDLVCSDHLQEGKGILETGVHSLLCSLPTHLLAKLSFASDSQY
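L3MBTL1 (50 nM) pre-complexed 30 min with biotinylated H3(1-15)K9me1 peptide (75 nM), then compounds added for 30 min at room temperature; AlphaScreen streptavidin donor/nickel chelate acceptor beads (10 ug/mL final) read after 30 min dark incubation.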
Sfp PPTase inh: qHTS Assay for Inhibitors of Bacillus subtilis Sfp phosphopantetheinyl transferase (PPTase); 4'-phosphopantetheinyl transferase ffp (Bacillus subtilis), Q9F4F7; Biochemical Sfp PPTase activity, qHTS; Potency, µM, inactives show largest response in the series, negative = inhibition, usual class: inhibitors; hit rate 3.5% among 310,000; AID 1490, 2009;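 also: the enzyme is Sfp with the accession as filed and its product quenches rhodamine fluorescence; 0% = enzyme reaction without inhibitor and -100% = no enzyme wells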
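With Hepes-Na pH 7.6 buffer containing 10 mM MgCl2, Sfp (15 nM) modified BHQ-2-YbbR (12.5 uM) using rhodamine-CoA (5 uM). Two reads 30 minutes apart at 525/598 nm yielded each well's rate.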
JMJD2A Tudor inh: qHTS Assay for Inhibitors of JMJD2A-Tudor Domain | Lysine-specific demethylase 4A (Homo sapiens), O75164 | AlphaScreen JMJD2A-Tudor / H3K4me3 peptide binding | Potency, µM (series often up to 114 µM), without a hit: at the highest dose activity change, negative = inhibition, usual class: inhibitors | hit rate 4.4% among 390,000; also: % is scaled to controls: 0 for no effect and ±100 for the full control effect; nearly all actives have a fitted effect of over 50% in size
BAZ2B inh: qHTS Assay for Inhibitors of BAZ2B | Bromodomain adjacent to zinc finger domain protein 2B (Homo sapiens), Q9UIF8 | AlphaScreen BAZ2B-H3K14Ac peptide displacement | Potency, µM (series often up to 114 µM), for the others: top-dose activity change, negative = inhibition, actives largely listed as inhibitors | hit rate 4.4% among 360,000 | AID 504333, 2011; also: % is scaled to controls: 0 for no effect and ±100 for the full control effect; nearly all actives have a fitted effect of over 60% in size
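Multi-concentration screen (max 110 uM) measuring displacement of acetylated histone H3 peptide from BAZ2B by AlphaScreen, using 50 nM protein, 50 nM peptide and 10 ug/mL streptavidin donor plus Ni-chelate acceptor beads.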
Active calls of the source: *; u = inconclusive; x = no result given; [ ] = another dose, or the depositor's remark. Calls follow the shape of the dose curve; as a rule, active = well fitted curve in the direction sought with a large enough effect; inconclusive = small, poorly fitted or top-dose-only effect, or another doubt; inactive = no such curve, though single readings can be large; an effect the other way counts as inactive or inconclusive. Potency is read from the fitted curve at half-maximal effect.

SMILES | G9a inh | HP1b chromo inh | L3MBTL1 inh | Sfp PPTase inh | JMJD2A Tudor inh | BAZ2B inh
O=C(/C=C\NCC(=O)c1ccccc1)c1ccc2ccccc2c1 | 7.9µM* | -14% | -13% | -13% | u | -34%
O=C(O)Cc1nc2nc3c(c(=O)n2[nH]1)CCCC3 | u | 7% | 4% | -21% | 10µM* | -3%
Fc1ccccc1NC(=S)Nn1cnnc1 | 4µM* | -21% | x | 18µM* | 50µM* | -24%
N#C/C(=C\c1cc(O)c(O)c(O)c1)C(N)=O | x | u | -88% | 3.5µM* | 3.5µM* | 18%
O=C(CC1C(=O)NCCN1Cc1cccc(Oc2ccccc2)c1)NCCc1ccccn1 (stereo not drawn) | 22µM* | 28% | -13% | 3% | -30% | -4%
Brc1ccc2nc(-c3ccccc3)c(Nc3ccc4c(c3)OCO4)n2c1 | -7%[59 µM] | 38% | x | x | 3% | 3%
Clc1cccc(-c2ccc(C=Nc3ccc(N4CCOCC4)cc3)o2)c1 | 3.2µM* | u | -3% | -20% | u | 32µM*
COc1ccc(NC(=O)C2CCCN2S(=O)(=O)c2ccc(Cl)cc2)cc1 (stereo not drawn) | -38% | 35% | x | 9% | 9% | 4%
Cc1nc(SCC(=O)Nc2ccc(F)cc2)c2oc3ccccc3c2n1 | 1%[2.33 µM] | 24% | x | 2% | -4% | 3%
O=C(Nc1ccc(Br)cn1)c1cccc(C(=O)Nc2ccc(Br)cn2)c1 | 20% | 63% | x | 2% | 89µM* | -1%
CC(NC(=O)NNC(N)=S)(C(F)(F)F)C(F)(F)F | 7% | 8% | 5% | 45µM* | u | -15%
Cc1ccc(-c2nn(-c3ccccc3)cc2/C=C(\C#N)C(=O)NCc2ccccc2)cc1 | -6%[59 µM] | 43% | 1% | -2% | 0% | 3%
COc1ccc(/C=C2/SC(c3ccc(C)cc3)=NC2=O)cc1OC | 2.8µM* | u | -2% | 32µM* | 50µM* | -32%
CCn1c(C)nc2cc(C(=O)NNC(=S)Nc3ccc(OC)cc3)ccc21 | 40µM* | 26% | 3% | 24% | -8% | -3%
N#Cc1nc(-c2cccs2)oc1N1CCN(Cc2ccccc2)CC1 | u | u | x | 9% | u | 25µM*
CCCCOC(=O)Nc1ccc(N2CCOCC2)cc1 | 7.1µM* | 8% | -21% | 6% | -22% | -8%
Cc1ccc(-c2c3c(nc4sc(C(N)=O)c(N)c24)CCC3)cc1 | -10% | 37% | 4% | -20% | -21% | -4%[57.1 µM]
COc1ccc(-c2noc(CN3CCC(Cc4ccccc4)CC3)n2)cc1 | 17% | 51% | 10% | -3% | 2% | 17%
COc1ccc(N(Cc2ccccc2)N=O)cc1 | 40µM* | 51% | 2% | 18% | 27% | 0%
CC1CCCCN1C(=O)CSc1nnc(-c2ccco2)n1C (stereo not drawn) | -2% | 19% | x | 5% | 1% | -3%
CN1CCc2cc3c(c4c2[C@H]1[C@H](O)c1ccccc1-4)OCO3 | 50µM* | 17% | -3% | -5% | -25% | -32%
COc1ccc2nc(NC(=O)CSC(C)C(=O)Nc3cc(C)on3)sc2c1 (stereo not drawn) | 4%[0.501 µM] | -11% | -2% | x | -21% | -2%
CCOC(=O)C1=C(c2ccccc2)N=c2s/c(=C\c3cc(OC)c(OC)c(OC)c3)c(=O)n2C1c1cccs1 (stereo not drawn) | u | 18% | -13% | 14% | -20% | u
COCCCNC(=S)N1CCN(c2nc(-c3ccccc3)cs2)CC1 | x | -5% | -7% | -3% | -31% | u
O=[N+]([O-])c1ccccc1OCCNCc1ccccc1 | 7.9µM* | u | 1% | -20% | 45µM* | u
SMILES | G9a inh | HP1b chromo inh | L3MBTL1 inh | Sfp PPTase inh | JMJD2A Tudor inh | BAZ2B inh
COc1cc(CN2CC(=O)N(c3cc(Cl)ccc3C)C2=S)cc(OC)c1OC | u | 12% | x | -5% | u | -18%
O=C(NCC(c1ccco1)N1CCc2ccccc21)c1ccccc1 (stereo not drawn) | 50µM* | -18% | -4% | x | u | u
CCNC(=O)CCSc1nnc(-c2ccc(O)cc2)o1 | 13µM* | -3% | x | x | 0% | 1%
COc1ccc(N2CCOCC2)c(NC(=O)c2cccnc2)c1 | 14% | 30% | x | -3% | -5% | u
COc1ccc(NC(=O)/C(C#N)=C/c2ccc(-c3ccc(Cl)c(C(=O)O)c3)o2)cc1 | x | 0% | 16% | 5% | u | 1%
COc1cc2sc(-c3ccccc3OC)c(-c3ccc(OCCN4CCCCC4)cc3)c2cc1OC | x | u | -13% | x | 28µM* | x
CCOC(=O)/C(=N\Nc1ccc(Cl)cc1)c1csc(Nc2ccccc2)n1 | u | -17% | x | -1% | u | -13%
CCN(CCNC(=O)CC1Oc2ccccc2NC1=O)c1ccccc1 (stereo not drawn) | 79µM* | 19% | x | 4% | -26% | -24%
CCOc1ccc(S(=O)(=O)N(C(=O)c2ccncc2)c2ccc3oc(C)c(C(=O)OC)c3c2)cc1 | u | 14% | x | x | -17% | -22%
Nc1nnnn1/N=C/c1cc(Br)ccc1O | x | 12% | x | x | 28µM* | x
Cc1c(NC(=O)C(C)Oc2ccc(Br)cc2Cl)c(=O)n(-c2ccccc2)n1C (stereo not drawn) | -32%[59 µM] | 29% | 14% | x | -11% | 6%
O=C(CN1C(=O)NC2(CCCCCC2)C1=O)NCc1ccccc1 | x | 25% | -4% | x | 2% | x
CC/C(C)=N/Nc1nc2c(c(=O)[nH]c(=O)n2C)n1Cc1ccccc1 | -9%[2.33 µM] | u | x | -15% | u | u
Cn1c(=O)n(C)c2cc(CNCc3ccccc3)ccc21 | -2%[59 µM] | 44% | x | x | -13% | -12%
Cc1cccc(C)c1Nc1nnc(SCC(=O)c2ccc3c(c2)NC(=O)CO3)s1 | 11µM* | 22% | -5% | 10% | -17% | -5%
COc1ccccc1CNC1CCN(Cc2ccccc2)CC1 | u | 34% | 6% | -4% | -9% | 3%
c1ccn2c(c1)nc1c2nc2ccccn21 | -5% | 22% | 10% | -6% | 7% | 10%
COc1ccc(OC)c(CN2CCN(C(=O)c3cc(S(=O)(=O)N4CCOCC4)ccc3C)CC2)c1 | x | 31% | x | x | 0% | x
CCOC(=O)C(=O)NNc1cccc(C)c1C | 0.63µM* | 15% | 4% | -1% | -13% | 1%
Cn1c(CC(=O)Nc2ccccc2Cl)nnc1SCC(=O)Nc1nncs1 | 7% | 36% | x | 3% | -3% | 3%
O=C(c1cccc(C(F)(F)F)c1)N1CCN(C2CCCCC2)CC1 | -3%[59 µM] | -4% | 24%[11.4 µM] | 10% | -11% | 5%
COCCN(CCOC)c1nc(C)nc2c1nc(-c1ccccc1)n2CCCN(C)C | x | x | x | 32% | x | x
CCOc1ccc(C(=O)c2oc3ccccc3c2NC(=O)Cc2coc3cc(C)cc(C)c23)cc1 | -24%[59 µM] | 18% | x | x | 0% | -7%
